We go through eight compounds from PubChem BioAssay (Tox21).

Values without a mark were called inactive. Results filed as inconclusive are left out. Calls of active or inactive are those of the source. Unless noted, calls follow the shape of the dose curve; as a rule, active = well fitted curve in the direction sought with a large enough effect in the repeat runs; inconclusive = weak or mixed curves; inactive = no such curve, though single readings can be large; an effect the other way counts as inactive or inconclusive.

Test [1] in a line: qHTS assay to test for compound auto fluorescence at 535 nm (green) in HEK293 cells (AID 720680).
Test [2] can be described thus: qHTS assay to test for compound auto fluorescence at 460 nm (blue) in HEK293 cell free culture (AID 720681). In outline:
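Blue fluorescence (Ex 405/Em 460 nm, triamterene-equivalent) was read immediately after pin transfer of compound or DMSO into medium (DMEM, 10% FBS) without cells.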

A short description of test [3]: qHTS assay to test for compound auto fluorescence at 535 nm (green) in HEK293 cell free culture (AID 720682). In outline:
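Intrinsic compound fluorescence is measured in culture medium containing 10% FBS, with excitation at 485 nm and detection at 535 nm, referenced to fluorescein.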

Test [4] is described as follows: qHTS assay to test for compound auto fluorescence at 590 nm (red) in HEK293 cell free culture (AID 720683). An outline of the steps: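 Red-channel autofluorescence of compounds in culture medium (DMEM, 10% FBS), no cells, measured at 540/590 nm. Rose Bengal sodium is the reference fluorophore for equivalence.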
Test [5] is described as follows: qHTS assay to test for compound auto fluorescence at 590 nm (red) in HepG2 cell free culture (AID 720684). In outline:
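Steps: dispense MEM/10% FBS medium, no cells; pin compound or DMSO vehicle; read red channel, Ex/Em 540/590 nm. Output given as Rose Bengal sodium equivalents.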

A short description of test [6]: qHTS assay to test for compound auto fluorescence at 460 nm (blue) in HepG2 cell free culture (AID 720685). An outline of the steps: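 Compound (23 nL) or DMSO pinned into cell-free MEM with 10% FBS; blue fluorescence read at 405/460 nm excitation/emission, expressed as auto-fluorescence equivalency to triamterene.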
The nature of test [7]: qHTS assay to test for compound auto fluorescence at 460 nm (blue) in HepG2 cells (AID 720687). An outline of the steps: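 Blue-channel autofluorescence (Ex/Em 405/460 nm, triamterene-equivalent) was measured after 1 hr compound exposure at 37 C, 5% CO2. Cells were HepG2, plated overnight at 37 C in MEM plus 10% FBS.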
Test [8] can be described thus: qHTS assay to identify small molecule antagonists of the glucocorticoid receptor (GR) signaling pathway - cell viability counter screen (AID 720693). Also: nearly all actives have a fitted effect of over 55% in size.
The nature of test [9]: qHTS assay for identifying genotoxic compounds that show differential cytotoxicity against isogenic chicken DT40 cell lines with known DNA damage response pathways - wild type cell line (AID 743012). Also: nearly all actives have a fitted effect of over 60% in size. Also: potency is read from the fitted curve at half-maximal effect. An outline of the steps:
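Parental DNA repair-proficient DT40 cells, 300 per well, were pre-incubated ~0.5 h at 37 C/5% CO2, pin-dosed with compounds in DMSO, then incubated 40 h. Viability was read as CellTiter-Glo luminescence after 30 min at room temperature.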

Test [10] in a line: qHTS assay for identifying genotoxic compounds that show differential cytotoxicity against isogenic chicken DT40 cell lines with known DNA damage response pathways - Rev3 mutant cell line (AID 743014). Also: nearly all actives have a fitted effect of over 55% in size.
Test [11] is described as follows: qHTS assay for identifying genotoxic compounds that show differential cytotoxicity against isogenic chicken DT40 cell lines with known DNA damage response pathways - Rad54/Ku70 mutant cell line (AID 743015). Also: nearly all actives have a fitted effect of over 60% in size. Also: potency is read from the fitted curve at half-maximal effect.
Test [12] can be described thus: qHTS assay to identify small molecule antagonists of the androgen receptor (AR) signaling pathway - cell viability counter screen (AID 743033; also: nearly all actives have a fitted effect of over 45% in size).
Test [13] in a line: qHTS assay to identify small molecule antagonists of the androgen receptor (AR) signaling pathway using the MDA cell line - cell viability counter screen (AID 743041; also: nearly all actives have a fitted effect of over 45% in size). An outline of the steps: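 Cells were plated at 3,000 per well and left 5 h. Compounds in DMSO were then pinned in, followed by R1881. After 16 h at 37C, CellTiter-Fluor fluorescence gave viability.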
Test [14] has as its target Glucocorticoid receptor (Homo sapiens) (UniProt P04150). Put plainly: qHTS assay to identify small molecule agonists of the glucocorticoid receptor (GR) signaling pathway (AID 720691; active = well fitted activation curve with a large enough effect in the signal ratio in the repeat runs, not every such curve was filed as active; the % refers to the signal ratio). An outline of the steps: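 GR-bla HeLa cells (beta-lactamase reporter under glucocorticoid response element) were plated 4 h at 37 C/5% CO2, given compounds in DMSO, and incubated 18 h at 37 C. LiveBLAzer B/G FRET substrate was added for 2 h at room temperature, then fluorescence intensity read.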

The target is the same in test [15]. Put plainly: qHTS assay to identify small molecule antagonists of the glucocorticoid receptor (GR) signaling pathway (AID 720692; active = well fitted inhibition curve with a large enough effect in the signal ratio in the repeat runs, not every such curve was filed as active; the % refers to the signal ratio). An outline of the steps:
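GR-bla HeLa cells (beta-lactamase reporter under glucocorticoid response element) were pre-plated 4 h at 37 C, treated with compounds plus 5 nM dexamethasone (final) for 18 h, then read by LiveBLAzer B/G FRET fluorescence after 2 h.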

Test [16] has as its target Androgen receptor (Homo sapiens) (UniProt P10275). Description: qHTS assay to identify small molecule antagonists of the androgen receptor (AR) signaling pathway (AID 743035; active = well fitted inhibition curve with a large enough effect in the signal ratio in the repeat runs, not every such curve was filed as active; the % refers to the signal ratio). An outline of the steps: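 HEK293 cells stably carrying a UAS-driven beta-lactamase reporter (AR-UAS-bla GripTite) were plated for 4 h at 37C, then given compound and the agonist R1881 and incubated 16 h. Reporter activity was read by LiveBLAzer B/G FRET fluorescence after 2 h at room temperature.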

Test [17] has the same target. Description: qHTS assay to identify small molecule agonists of the androgen receptor (AR) signaling pathway (AID 743036; active = well fitted activation curve with a large enough effect in the signal ratio in the repeat runs, with a control signal flat, not every such curve was filed as active; the % refers to the signal ratio). In outline:
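Agonist activity was scored by beta-lactamase reporter fluorescence in stably transfected HEK293 cells exposed to compounds for 16 h at 37C and 5% CO2. Substrate loading took 2 h at room temperature.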

Test [18] has the same target. Description: qHTS assay to identify small molecule agonists of the androgen receptor (AR) signaling pathway using the MDA cell line (AID 743040; also: nearly all actives have a fitted effect of over 20% in size). An outline of the steps:
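Cells plated, 5 h at 37C/0% CO2; compound or DMSO pinned; 16 h at 37C; ONE-Glo added; luminescence measured after 30 min at room temperature. Reporter line: MDA-kb2 with MMTV-luciferase responsive to AR and GR.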

Test [19] shares this target. Put plainly: qHTS assay to identify small molecule antagonists of the androgen receptor (AR) signaling pathway using the MDA cell line (AID 743042; also: nearly all actives have a fitted effect of over 55% in size). In outline:
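Antagonist mode: compounds plus R1881 agonist added to MDA-kb2 AR-luc cells, incubated 16 h at 37C. Luciferase reporter luminescence quantified, with multiplexed CellTiter-Fluor readout for cell viability.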

Test [20] can be described thus: qHTS assay to test for compound auto fluorescence at 535 nm (green) in HepG2 cell free culture (AID 720686).
% is scaled to controls: 0 for no effect and ±100 for the full control effect.

Glucocorticoid receptor (Homo sapiens), sequence (P04150 whole entry, looked up): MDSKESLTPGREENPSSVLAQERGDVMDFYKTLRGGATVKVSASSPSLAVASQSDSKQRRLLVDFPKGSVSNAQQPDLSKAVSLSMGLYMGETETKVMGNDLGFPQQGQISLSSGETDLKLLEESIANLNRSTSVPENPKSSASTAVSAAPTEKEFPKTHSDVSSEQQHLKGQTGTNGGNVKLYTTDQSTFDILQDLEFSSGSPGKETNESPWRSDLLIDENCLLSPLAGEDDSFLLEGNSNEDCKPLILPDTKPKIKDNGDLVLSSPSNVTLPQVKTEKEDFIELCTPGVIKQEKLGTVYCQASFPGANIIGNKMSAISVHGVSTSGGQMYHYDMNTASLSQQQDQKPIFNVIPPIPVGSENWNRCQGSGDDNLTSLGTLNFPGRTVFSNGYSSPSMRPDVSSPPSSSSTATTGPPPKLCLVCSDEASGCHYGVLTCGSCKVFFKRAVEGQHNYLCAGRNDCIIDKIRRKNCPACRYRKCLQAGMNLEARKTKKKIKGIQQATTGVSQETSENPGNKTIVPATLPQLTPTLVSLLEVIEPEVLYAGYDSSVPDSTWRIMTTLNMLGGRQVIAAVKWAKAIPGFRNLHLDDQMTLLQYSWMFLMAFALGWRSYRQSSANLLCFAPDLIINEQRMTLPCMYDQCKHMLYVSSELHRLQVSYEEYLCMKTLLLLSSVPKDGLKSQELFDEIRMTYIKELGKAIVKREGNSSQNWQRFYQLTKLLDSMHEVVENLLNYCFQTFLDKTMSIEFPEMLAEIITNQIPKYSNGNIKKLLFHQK
Androgen receptor (Homo sapiens), sequence (P10275 whole entry, looked up): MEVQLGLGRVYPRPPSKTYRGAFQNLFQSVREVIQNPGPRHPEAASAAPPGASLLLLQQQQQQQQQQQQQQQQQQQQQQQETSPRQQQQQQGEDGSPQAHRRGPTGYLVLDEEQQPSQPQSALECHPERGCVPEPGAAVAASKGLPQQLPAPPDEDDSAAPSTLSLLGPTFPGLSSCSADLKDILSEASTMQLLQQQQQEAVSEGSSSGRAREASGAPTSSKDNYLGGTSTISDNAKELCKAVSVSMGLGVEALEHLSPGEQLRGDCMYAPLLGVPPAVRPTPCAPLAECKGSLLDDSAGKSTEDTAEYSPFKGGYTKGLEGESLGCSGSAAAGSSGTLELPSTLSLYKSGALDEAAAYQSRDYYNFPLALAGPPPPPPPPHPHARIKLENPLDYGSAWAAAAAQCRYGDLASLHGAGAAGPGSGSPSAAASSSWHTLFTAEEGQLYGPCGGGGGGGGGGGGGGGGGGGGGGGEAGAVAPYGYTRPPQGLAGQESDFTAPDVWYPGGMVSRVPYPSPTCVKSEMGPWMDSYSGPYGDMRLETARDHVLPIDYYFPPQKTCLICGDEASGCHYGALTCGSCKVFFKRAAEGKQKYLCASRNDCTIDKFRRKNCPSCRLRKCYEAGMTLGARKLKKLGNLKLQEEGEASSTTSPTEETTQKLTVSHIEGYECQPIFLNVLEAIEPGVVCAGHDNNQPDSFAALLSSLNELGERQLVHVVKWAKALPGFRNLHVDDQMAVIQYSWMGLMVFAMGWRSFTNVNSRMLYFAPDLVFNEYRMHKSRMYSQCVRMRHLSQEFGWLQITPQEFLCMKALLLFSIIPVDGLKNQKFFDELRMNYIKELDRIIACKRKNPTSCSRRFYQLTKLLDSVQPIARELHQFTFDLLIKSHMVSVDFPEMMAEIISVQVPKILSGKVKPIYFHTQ

On to `Nc1cc(Cl)cc(S(=O)(=O)O)c1O`, for which the call in [1], in test [2], in [3], in test [4], in test [5] and in test [6] was inactive. Moreover, the compound was called inactive in test [7], in test [12] and in test [13]. Also, the Potency result in test [8], in test [9], in [10] and in test [11] was “inactive” in each case.
In the case of `O=C(/C=C/c1ccccc1)NCCO`, the compound was classed as inactive in test [1], in [2], in test [3], in test [4], in test [5] and in test [6]. Moreover, the call in test [7], in test [12] and in [13] was inactive. In addition, the Potency entry in test [14], in test [8], in test [9], in test [10] and in test [11] was “inactive” each time.
Turning to `O=c1cc(O)c(Cl)c[nH]1`, the compound was classed as inactive in test [1], in test [2], in [3], in [4], in test [5] and in test [6]. The call in test [7], in [12] and in [13] was inactive. Also, the Potency result in test [8], in test [9] and in test [11] was “inactive” each time.
On to `Nc1ccnc(=O)[nH]1`, for which the compound was classed as inactive in test [1], in test [2], in [3], in test [4], in [5] and in test [6]. Further, the call in test [7], in test [15], in test [12], in [17], in test [18] and in test [13] was inactive. The result in test [19] was inactive. Further, the Potency result in [14], in test [8], in test [9], in test [10], in test [11] and in test [16] was “inactive” throughout.
As to `NS(=O)(=O)c1cc2c(cc1Cl)NC(CC1CCCC1)NS2(=O)=O` (stereo not drawn), the fluorescence, % of fluorescein in test [1] was 0.0502% [at 18.6 µM]. The fluorescence, % of fluorescent control in [2] is -0.0459% [at 18.6 µM]; in test [4], -0.0938% [at 18.6 µM]; in test [6], -0.0354% [at 18.6 µM]; in [7], 0.11% [at 18.6 µM]. For the same compound, the activity change in test [3] is 0.104% [at 18.6 µM]. Further, in test [5], the fluorescence, % of Rose Bengal was 0.409% [at 18.6 µM]. Also, the Potency result in [14], in test [8], in test [9] and in test [10] was “inactive” each time. The compound was classed as inactive in [15], in [12] and in test [13].
Regarding `CN(C1CCCCC1)S(=O)(=O)c1ccccc1N`, the outcome in [1], in test [2], in [3], in test [4], in test [5] and in [6] was inactive. Moreover, the call in test [7] and in test [13] was inactive. For the same compound, the Potency entry in test [8] was “inactive”. In addition, the values for the Potency in test [9] and in test [11] were 30.6 µM (active) and 54.5 µM (active), respectively.
Consider `CC(=O)c1ccc(OCC(=O)N2CCCCC2)cc1`, for which the call in test [1], in test [3], in test [4], in [5], in test [6] and in test [20] was inactive. In addition, the outcome in test [7], in test [15], in test [12] and in test [13] was inactive. Also, the Potency entry in test [14], in [8], in test [9], in test [10] and in test [11] was “inactive” throughout.
As to `Cc1ccccc1OCC1CO1` (stereo not drawn), the call in test [1], in test [2], in test [3], in test [4], in [5] and in test [6] was inactive. In addition, the outcome in test [7], in test [15], in [12] and in [13] was inactive. Besides, the Potency entry in [14], in test [8], in test [9], in test [10] and in [11] was “inactive” each time.
